Mcl-1 Bim block – inhibitors of Bim peptide binding to Mcl-1, primary screen, biochemical, bead-based flow cytometry, multiplex. 190,000 tested, 0.1% active. Induced myeloid leukemia cell differentiation protein Mcl-1 (Homo sapiens), Q07820. Bim peptide-Mcl-1 binding. inhibition, % at 10 µM; in the data active means inhibition above about 40%;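 further: 0% = no compound tracer wells and 100% = peptide blocker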
Target sequence (Q07820 whole entry, looked up): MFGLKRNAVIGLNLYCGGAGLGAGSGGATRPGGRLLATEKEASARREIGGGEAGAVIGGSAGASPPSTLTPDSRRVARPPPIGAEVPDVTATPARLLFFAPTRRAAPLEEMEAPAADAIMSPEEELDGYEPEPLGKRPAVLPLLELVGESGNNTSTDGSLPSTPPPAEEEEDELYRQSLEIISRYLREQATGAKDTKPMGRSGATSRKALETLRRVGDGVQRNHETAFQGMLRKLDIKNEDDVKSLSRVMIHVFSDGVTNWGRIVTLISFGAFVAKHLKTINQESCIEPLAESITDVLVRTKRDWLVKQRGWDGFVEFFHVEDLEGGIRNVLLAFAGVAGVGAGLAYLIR
L929 necroptosis – inhibitors of zVAD-triggered necroptosis, primary screen, L929 cells. L929 zVAD necroptosis rescue, ATP luminescence, 24 h; with zVAD 60 µM. viability rescue, % at 10 µM. 220,000 tested, 0.38% active. AID 1377, 2008;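 active means activation, scaled between plate controls, above about 75%, limit read from the data; inactive means activation under that limit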;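 further: 0% = zVAD with DMSO and 100% = DMSO alone without zVAD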
Mcl1-Bid inh – Mcl-1/Bid binding inhibitors, primary screen, biochemical, TR-FRET, 1536-well; TR-FRET Mcl-1/Bid-Dy647 peptide binding; inhibition, % at 21.7 µM; 220,000 tested, 0.97% active;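 active means compounds that cut the binding signal by more than half at the single screening dose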;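 further: His-tagged Mcl-1 with europium anti-His antibody binding Bid BH3 peptide; 0% = Mcl-1 plus peptide wells and 100% = peptide-only wells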
Calpain2 inh – inhibitors of pig calpain II, primary screen, biochemical, fluorogenic peptide substrate, 1536-well; purified calpain II, 30 min; 220,000 tested, 0.37% active; inhibition, % at 16 µM;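 active means inhibition above about 50%, limit read from the data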
TNF death inh – inhibitors of TNF-alpha triggered necroptosis, primary screen, cell-based, Jurkat FADD-/-, single concentration; activation (protection from cell death), % at 10 µM; Jurkat FADD-/- TNF necroptosis rescue, ATP luminescence, 24 h; 0 = TNF only, 100 = no-TNF cells; 220,000 tested, 0.068% active;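 active means activation, meaning protection from cell death, of at least 50% relative to plate controls; inactive means activation below 50%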;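 further: necroptosis triggered by 40 ng/mL TNF-alpha added together with compound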
Mcl1 Noxa PPI – Mcl-1/Noxa binding inhibitors, primary screen, biochemical, TR-FRET, 1536-well | Induced myeloid leukemia cell differentiation protein Mcl-1 (Homo sapiens), Q07820 | 220,000 tested, 1.5% active | inhibition, % at 21.7 µM | TR-FRET Mcl-1/Noxa peptide binding, 2 h | AID 1022, 2008;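 active means compounds that cut the protein-peptide binding signal by more than 50% relative to plate controls in a single-dose test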;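 further: His-tagged Mcl-1 with rhodamine Noxa BH3 peptide and terbium anti-His antibody; 0% = Mcl-1 plus Noxa peptide wells and 100% = peptide-only wells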
Active calls of the source: *; x = no result shown. The list is not random: actives were taken first. Their share in the collection is about 2.8%.

SMILES	Mcl-1 Bim block	L929 necroptosis	Mcl1-Bid inh	Calpain2 inh	TNF death inh	Mcl1 Noxa PPI
COc1cc2c(cc1OC)CN(CC(=O)Nc1ccc(S(=O)(=O)N(C)C)cc1)CC2	1	1	-16	-25	1	4
O=C(NCCCn1ccnc1)c1nn2c(C(F)(F)F)cc(-c3ccc(Br)cc3)nc2c1Cl	1	1	-28	-10	-1	-23
COC(=O)c1c(NC(C)=O)sc2c1CCCCC2	-5	1	-18	9	0	6
COc1cccc(-c2nnc3sc(-c4ccccc4)nn23)c1	-1	57	-10	10	0	11
CC(C)CC(=O)NC(=S)N(Cc1ccccc1)Cc1ccccc1	0	0	-31	28	0	56*
CCOCCCNc1ncc2c(n1)CC(c1ccc(C)cc1)CC2=O (centres undefined)	-2	0	8	-1	0	-13
O=C(O)c1cc(-c2ccc(/C=C3\NC(=O)N(c4ccc(Cl)cc4)C3=O)o2)ccc1Cl	2	1	-14	-41	0	48
O=C(c1cccc(F)c1)N1CCC(c2nc3ccccc3s2)CC1	2	0	-29	19	-1	18
Cc1cc(=O)oc2cc(OCC3CC(c4ccc(N(C)C)cc4)=NO3)ccc12 (centres undefined)	-1	-1	52*	-15	-2	29
CCN1CCN(Cc2cccc(Oc3ccc(Cl)cc3)c2)CC1	-2	0	13	3	-1	11
Cc1ccc(NC(=O)Cn2c(O)c(N=NC(=O)c3cc([N+](=O)[O-])ccc3O)c3ccccc32)cc1	x	0	-29	-29	1	50*
COc1ccccc1C(CC(=O)Nc1ccc(C)c(C)c1)c1ccc(OC(C)C)cc1 (centres undefined)	-2	1	-11	17	3	55*
O=C1NC(=S)N/C1=C/c1ccc(-c2c(Br)cc([N+](=O)[O-])cc2Br)o1	-2	0	98*	-36	-9	86*
N#C/C(=C\c1ccc(/C=C(/C#N)c2nn(CCO)c(N)c2C#N)cc1)c1nn(CCO)c(N)c1C#N	0	1	62*	24	-1	58*
Cc1ccc(CN2CCSc3sccc3C2=O)cc1	-1	12	-10	-8	83*	12
CN(C)c1ccc(/C=C2\N=C(c3ccc(Cl)c([N+](=O)[O-])c3)NC2=O)cc1	0	-1	40	-11	-6	73*
O=C(/C=C/Nc1ccc(F)cc1)c1ccc(Br)cc1	-2	0	-12	-50	0	-7
COc1ccc(/C=N/n2c(=O)[nH]c3c([nH]c4ccc(Cl)cc43)c2=O)cc1CN1CCCCC1	x	1	-28	-7	7	21
CN(C)c1ccc(-c2n[nH]c(=S)n2-c2ccccc2)cc1	-3	2	-36	-97	-1	51*
Cc1ccc(-n2cccc2/C=C2/C(=N)N3C(=NC2=O)SN=C3S(C)(=O)=O)cc1	-1	3	-17	-15	0	98*
O=C(CC1C(=O)NCCN1Cc1c(F)cccc1Cl)NC1CCCC1 (centres undefined)	-3	6	-26	-14	0	9
COc1ccc2c(Cl)c(C(=O)N/N=C/c3ccc4c(c3)OCO4)sc2c1	-3	2	37	-125	-8	-5
CCOc1cc(/C=N/N=C2/NC(=O)C(CC(=O)O)S2)ccc1OCc1ccc(Cl)cc1Cl (centres undefined)	3	2	-56	-95	-1	55*
O=[N+]([O-])c1cc(CN2CCCC2)ccc1Sc1ccc(Cl)cc1	0	0	-29	-6	0	11
COc1ccc(N2Cc3cccc(C(=O)N4CCN(C(=O)c5ccco5)CC4)c3C2=O)cc1	2	6	-26	-116	0	74*
SMILES	Mcl-1 Bim block	L929 necroptosis	Mcl1-Bid inh	Calpain2 inh	TNF death inh	Mcl1 Noxa PPI
COc1ccc(-c2cc(=O)oc3cc(OCC(C)=O)ccc23)cc1	-1	2	-19	-31	2	-1
Cc1cc2nc(-c3ccc(SCC(=O)N4CCOCC4)nc3)[nH]c2cc1C	2	2	-2	-351	-7	15
CCCN(C(=O)c1cc2c(s1)CCC2)c1c(N)n(Cc2ccccc2)c(=O)[nH]c1=O	x	0	-24	-41	2	62*
COc1ccc(-c2nc3ccccc3c(=O)n2CCOc2cccc(C)c2C)cc1	-4	1	95*	-3	0	11
Cc1ccc(C(=O)Nc2ccccc2SCC2CSc3nc4ccccc4c(=O)n32)cc1 (centres undefined)	-1	0	53*	10	-9	6
COc1cc(/C=N/NC(=O)c2ccc(CN3c4cccc5cccc(c45)S3(=O)=O)cc2)cc(OC)c1O	0	-1	82*	-207	-4	72*
Fc1ccc(CSc2ccc3nnc(-c4cccnc4)n3n2)cc1	3	-1	-9	-4	-4	27
O=C(Nc1ccc(F)cc1)C(=O)c1c(O)[nH]c2ccc([N+](=O)[O-])cc12	x	4	-36	57*	-1	-2
Nc1nnnn1CC(=O)N/N=C/c1cc([N+](=O)[O-])ccc1Cl	1	1	-30	-19	1	-4
O=C(c1ccc(Oc2ccccc2)cc1)c1nc2c(n1O)CCCC2	0	1	-2	75*	0	0
COc1cc(C=O)ccc1OS(=O)(=O)c1ccc(NC(C)=O)cc1	-4	0	53*	2	0	5
Cc1cc(=O)oc2cc(OC(C)C(=O)N3CCOCC3)ccc12 (centres undefined)	-1	0	0	-90	0	-5
Cc1cccc(/C=C/C(=O)c2ccc(NC3=NCCCS3)cc2)c1	-4	1	27	-50	-3	88*
COc1cc(NC(=O)c2ccno2)cc(C(=O)Nc2cccc(C(F)(F)F)c2)c1	x	2	-10	-15	3	22
O=C(/C=C1\NC2(CCCC2)Cc2ccccc21)C(=O)N/N=C/c1ccc(O)c(O)c1	0	7	-58	-46	-4	89*
c1ccc2c(c1)ncn2CCCCOc1ccc2c(c1)CCC2	-1	0	69*	-2	-7	39
CCN(C(=O)c1cnc(NC(C)C)cc1C(F)(F)F)c1ccc(Cl)cc1Cl	x	0	-3	-77	4	22
COc1ccc(C(C2C(=O)CC(C)(C)CC2=O)C2C(=O)CC(C)(C)CC2=O)cc1	x	0	-43	-10	3	6
O=c1ccc2cc3c([nH]c4ccc(Br)cc43)oc-2c1O	24	0	13	-190	1	94*
CC(C)Cc1nnc(NC(=O)Cc2cccs2)s1	2	8	-54	-28	1	56*
CC(C)C(=O)N1CCN(c2ccccc2N)CC1	-1	0	-56	81*	0	14
CC(C)c1c(C#N)c(N)nc(SCC(=O)c2cc3ccccc3oc2=O)c1C#N	0	2	-18	-7	1	-12
